GALK inh = galactokinase (human) inhibition; hit rate 0.007% among 270,000; Potency, µM (highest dose often 57.5 µM), hits mostly inhibitors; P51570; Purified GALK, Kinase-Glo residual ATP luminescence
Target sequence (P51570 whole entry, looked up): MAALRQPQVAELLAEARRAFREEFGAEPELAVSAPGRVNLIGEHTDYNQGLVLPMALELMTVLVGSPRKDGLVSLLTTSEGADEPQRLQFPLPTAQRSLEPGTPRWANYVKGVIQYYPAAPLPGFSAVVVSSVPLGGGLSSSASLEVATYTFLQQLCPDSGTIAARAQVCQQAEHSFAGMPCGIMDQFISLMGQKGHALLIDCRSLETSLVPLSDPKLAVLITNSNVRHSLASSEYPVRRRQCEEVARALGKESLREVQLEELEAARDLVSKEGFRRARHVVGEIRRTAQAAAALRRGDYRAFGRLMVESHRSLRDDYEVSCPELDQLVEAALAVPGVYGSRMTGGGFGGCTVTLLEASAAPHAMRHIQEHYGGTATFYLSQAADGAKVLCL
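ATP-depletion format; final 35 uM ATP, 100 uM D-galactose, 5 nM enzyme; pH 8.0 HEPES/Mg2+ buffer; 60 min RT; luminescence read 10 min after detection reagent.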
USP2a inh = blocks human ubiquitin-specific protease USP2a. O75604. USP2 core, Ub-CHOP2 coupled fluorogenic reporter, 485/531. Potency, µM (doses to about 38.3 µM), usual class: inhibitors. hit rate 0.01% among 330,000. AID 463254
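Cell-free coupled assay: 10nM USP2 core preincubated 30min RT with compound in Tris-HCl pH 8.0/CaCl2/CHAPS buffer, then 25nM Ub-CHOP2 and 25nM reporter substrate; fluorescence (Ex 485/Em 531) read after 60min RT, normalized to NEM inhibition, concentration-response curves fitted.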
Eya2 phos inh = blocks the phosphatase activity of human Eya2; AID 488837; Potency, µM (top dose mostly 76.9 µM), hits mostly inhibitors; recombinant Eya2, OMFP fluorescence dephosphorylation (OMFP is methylfluorescein phosphate); O00167; hit rate 0.006% among 330,000
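Eya2 (0.2 uM) preincubated 10 min at ambient with compound, then OMFP substrate added at 50 uM; 10 min reaction in 50 mM HEPES pH 7.5, 50 mM NaCl, 5 uM MgCl2, 0.05% BSA, 1 mM DTT. Fluorescence read at Ex 485/Em 525 nm.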
ClpP mod = qHTS Assay for Activators of ClpP | ATP-dependent Clp protease proteolytic subunit (Bacillus subtilis (strain 168)), P80244 | purified B. subtilis ClpP, FRET peptide cleavage, 20 min | Potency, µM (doses to about 57.5 µM) | hit rate 1.9% among 340,000; active = well fitted falling curve with a large enough effect; inconclusive = small, poorly fitted or top-dose-only effect; inactive = no such curve, though single readings can be large or run the other way; note: the source files actives as falling curves though it sought activators and does not explain the sign; nearly all actives have a fitted effect of over 65% in size
Target sequence (P80244 whole entry, looked up): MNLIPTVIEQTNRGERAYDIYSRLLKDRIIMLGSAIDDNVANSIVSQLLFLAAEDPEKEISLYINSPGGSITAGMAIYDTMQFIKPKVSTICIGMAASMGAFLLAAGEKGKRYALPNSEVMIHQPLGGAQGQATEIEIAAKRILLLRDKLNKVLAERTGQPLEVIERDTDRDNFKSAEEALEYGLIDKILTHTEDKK
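FRET quenching reversal measured ClpP activation: 10 microg/mL B. subtilis ClpP at pH 8 with the FRET-FV decapeptide, read at 430 nm after 320 nm excitation. The 20-min minus 0-min signal was scaled between DMSO/no-enzyme wells and ADEP (5.8 microM final).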
Numbers stand for hits; n = inactive; u = inconclusive; x = no result given. Shown is part of a subset that was picked to be rich in hits. Unless noted, calls come from the whole dose curve; as a rule, active = well fitted inhibition curve with a large enough effect; inconclusive = small, poorly fitted or top-dose-only effect, or effect the other way; inactive = flat fitted curve, though single readings scatter.

SMILES	GALK inh	USP2a inh	Eya2 phos inh	ClpP mod
CCc1ccc(NC(=O)c2cc3sc(Cl)cc3n2C)cc1	x	x	x	n
CCn1nnc(NC(=O)c2ccc(-c3ccc(Cl)cc3)o2)n1	n	n	n	11µM
CC(C)(C)C(=O)n1nc(-c2ccccc2)oc1=O	n	n	n	31.6µM
COc1ccc(NC(=O)COc2ccc(/C=C/c3cccc[n+]3C)cc2OC)cc1	n	n	n	x
Cc1cc(C)cc(NS(=O)(=O)c2ccc3[nH]cc(C(=O)N4CCCC4)c(=O)c3c2)c1	x	x	x	n
CC1Cn2c(C(=O)NCCc3ccc(Cl)cc3)cc3cccc(c32)S1 (stereo not given)	x	x	x	32µM
FC(F)(F)c1cc(-c2ccccc2)nc(-n2cc(Cl)cn2)n1	n	n	n	n
Cc1nc2ccccn2c1-c1csc(Nc2ccc(C(=O)O)cc2)n1	n	n	n	n
COCCn1c(N)c(C(=O)OCc2ccccc2)c2nc3ccccc3nc21	n	n	n	7.94µM
CC(=O)Nc1ccc(-n2cc3c(c2-c2ccc(C)cc2)c(=O)n(C)c(=O)n3C)cc1	x	x	x	20µM
CCn1nnc(NC(=O)Cc2ccc(Cl)cc2)n1	n	n	n	n
O=C(c1cccn2c(=O)c3ccccc3nc12)N1CCN(Cc2ccc3c(c2)OCO3)CC1	n	n	n	u
CN(C)c1ccc(-c2nc3n(n2)C(c2cccnc2)C2=C(CC(C)(C)CC2=O)N3)cc1 (stereo not given)	n	n	n	14.1µM
CCOc1ccccc1Nc1nnc(SCc2nnc(-c3cc(OC)c(OC)c(OC)c3)o2)s1	n	n	n	32µM
COC(=O)c1ccccc1N(Cc1ccccc1)S(C)(=O)=O	n	n	n	25µM
Cn1nc(C(F)(F)F)c(C#N)c1N1CCN(c2ccc(F)cc2)CC1	n	n	n	14µM
COc1cccc2c(=O)n(CC(=O)NC3CCCCC3)ccc12	n	n	n	u
Cc1ccc2nc(-c3ccccc3)cn2c1	n	n	n	14µM
CC(=O)c1c(N2CCN(c3ccc(F)cc3)CC2)nc(=S)n(Cc2ccccc2)c1C	x	n	n	25µM
COc1ccc(-c2ccc(CN3C(CC(C)C)C(=O)N(Cc4cn(CCC5OCCCO5)nn4)CCS3(=O)=O)cc2)cc1OC (stereo not given)	x	x	x	n
Fc1ccc(C2=CC(c3ccc(Br)o3)n3ncnc3N2)cc1 (stereo not given)	n	u	n	32µM
O=C(CSc1nc(-c2ccccc2)c(-c2ccccc2)[nH]1)NCCN1C(=O)CSC1=O	n	n	n	32µM
Fc1ccc(N/N=C/c2ccc(N3CCOCC3)cc2)c(F)c1	n	n	n	35µM
CC(C)CNC(=O)CSc1ccc(Cl)cc1	n	n	n	25µM
Cc1ccccc1NC(=O)Cn1c(C)nc2ccc(N)cc2c1=O	n	n	n	28µM
SMILES	GALK inh	USP2a inh	Eya2 phos inh	ClpP mod
COc1ccc(-c2nc3c(=O)n(C)c(=O)nc-3n(C)n2)cc1	x	x	x	n
N#Cc1nc(-c2ccc(F)cc2)oc1NCc1ccccc1	n	n	n	n
Cc1ccc(NC(=O)CNCc2ccccc2)cc1Br	n	n	n	x
CCC1(c2ccc(F)cc2)NC(=O)N(CC(=O)Nc2ccc(-c3nc4ccc(C)cc4s3)cc2)C1=O (stereo not given)	n	n	n	7.94µM
CCOC(=O)c1sc2nc(C)cc(C)c2c1N	n	n	n	28µM
Oc1ccc(Cl)cc1-c1cc(C(F)(F)C(F)F)nc(-c2ccccc2)n1	n	n	n	n
CCCC(=O)NC(c1ccc(OC)cc1)c1c(O)ccc2ccccc12 (stereo not given)	n	n	n	x
CCOCCCNC(=O)CN1C(=O)c2c(c3ccccc3n2C)C1c1ccc(OC)cc1 (stereo not given)	x	x	x	32µM
O=C(COc1ccc(F)cc1Br)N1CCN(c2ncccn2)CC1	n	n	n	x
COc1ccc(OCc2nnc(-c3ccccc3)o2)cc1	x	x	x	n
COc1cc(/C=C/C(=O)OCC(=O)N2CCc3ccccc32)cc(OC)c1OC	x	x	x	n
COc1cccc(-c2cc(C(F)(F)F)n3nc(C(=O)N4CCCCC4c4cccnc4)cc3n2)c1 (stereo not given)	n	n	n	x
COc1ccc(-c2cc(=O)c3c(O)c(OC)c(O)cc3o2)cc1	n	n	n	n
Cc1ccc(C2C3=C(CC(C)(C)CC3=O)Nc3n[nH]c(C)c32)cc1 (stereo not given)	n	n	n	25µM
CCc1c(-c2ccccc2OC)ncn1Cc1cccc(-c2ccccc2)c1	x	x	x	n
Cc1cccc(-n2nc3c(c2NC(=O)c2ccco2)CS(=O)C3)c1C (stereo not given)	n	n	n	x
CCN(CC)c1ccc(/C=N/NC(=O)Cc2cccs2)c(O)c1	n	n	n	28.2µM
CS(=O)(=O)N1CCN(c2ccccc2NC(=O)c2cc(Br)ccc2Cl)CC1	n	n	n	x
CCOC(=O)Nc1cc(=O)c2ccccc2o1	n	n	n	32µM
Cc1ccccc1OCCSc1nc2ccc(NC(=O)c3ccccc3)cc2s1	x	x	x	n
CC1(C)CC(=O)c2c(-c3cccs3)n[nH]c2C1	n	n	n	25µM
COc1ccc(C(NC(=O)C2CCCCC2)c2c(O)ccc3ccccc23)cc1 (stereo not given)	n	n	n	25.1µM
CN1C(=O)c2ccccc2N(C)C1c1ccc2c(c1)OCO2 (stereo not given)	n	n	n	25µM
Cc1ccc(NC(=O)N2CCC(CN3CCCCC3)CC2)c(Cl)c1	x	x	x	n
N#Cc1c(NC2CCCCC2)nc(-c2ccco2)c2c1CCCC2	n	n	n	7.1µM
SMILES	GALK inh	USP2a inh	Eya2 phos inh	ClpP mod
COc1ccc(-c2noc(CCC(=O)N3CCC(c4cc(C)ccc4C)CC3)n2)cc1	x	n	n	n
CCOc1ccc2[nH]c(=O)c(CN(Cc3cccs3)Cc3nnnn3C(C)(C)C)cc2c1	n	n	n	n
COc1ccc(CCC(=O)N2c3ccccc3N=C(c3ccc4c(c3)OCO4)C2C(=O)NCc2ccccc2)cc1 (stereo not given)	x	x	x	32µM
CCOC(=O)C1CCN(CC(=O)Nc2c(C(=O)OC)[nH]c3ccc(Cl)cc23)CC1	n	n	n	28µM
COC[C@H]1CCCN1c1ccc2c(c1)O[C@H](COCc1ccccc1)CN([C@H](C)c1ccccc1)S2(=O)=O	x	x	x	n
CCOc1ccc2[nH]c3c(N4CCC5(CC4)OCCO5)ncnc3c2c1	n	n	n	32µM
CCC1Cc2c(nc(N)c3c(N)nc(N4CCCCC4)c(C#N)c23)O1 (stereo not given)	n	n	n	x
COc1ccc(CN2C(=O)c3cccnc3C2=O)cc1S(=O)(=O)N1CCOc2ccccc21	n	n	n	n
O=C(OCc1ccccc1)C1=NNC2C(=O)N(c3ccccc3)C(=O)C12 (stereo not given)	n	n	n	22.4µM
CC(C)C(=O)Nc1cccc(NC2=NS(=O)(=O)c3ccccc32)c1	x	x	x	n
Cc1cccnc1NC(=O)c1ccc(NS(=O)(=O)/C=C/c2ccccc2)cc1	x	n	n	n
C=CCN(c1ccc(C(=O)OC)cc1)S(=O)(=O)c1ccccc1	n	n	n	n
COc1cc2c(N3CCOCC3)cc(O)c(CC(=O)Nc3ccccc3)c2cc1OC	n	n	n	28µM
COC(=O)CSc1ccc(C#N)c(SCC(=O)OC)c1	n	n	n	14µM
CNC(=O)COC(=O)c1cc2c(C)nn(-c3ccc(F)cc3)c2s1	n	n	n	35µM
